# Key:
# Experiment in all cases: PBM binding z-score (relative to random genomic background probes); higher = stronger binding; sequences stand for … in GC…GCGATTGACAGCGTAGAATGAAGG
# [1] = system: FXR:RXRa (NR concentration 270 nM, RXRa partner concentration 90 nM)
# How it was run: (§1)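 The probes on custom Agilent 4×180K protein-binding microarrays were double-stranded, with 34-nt variable regions bearing direct-repeat seeds, single-nucleotide variants, half-site ablations and random human genomic background sequences. Incubation lasted 1 h with ligand-free nuclear receptor dimers in PBS pH 7.4, 2% milk, 0.02% Triton X-100, 1 mM DTT, 0.2 mg/mL BSA and 0.4 mg/ml salmon testes DNA. Antibodies against each partner (one per run) detected bound dimers, and fluorescence scans were regression-normalized. Binding z-scores take the random background probes as reference.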
# [2] = system: LXRa:RXRa (NR concentration 270 nM, RXRa partner concentration 90 nM)
# How it was run: as §1
# [3] = system: LXRa homodimer (NR concentration 270 nM)
# How it was run: as §1
# [4] = system: LXRb:RXRa (NR concentration 270 nM, RXRa partner concentration 90 nM)
# How it was run: as §1
# [5] = system: LXRb homodimer (NR concentration 270 nM)
# How it was run: as §1
# [6] = system: PPARa:RXRa (NR concentration 270 nM, RXRa partner concentration 90 nM)
# How it was run: as §1
# [7] = system: PPARg:RXRa (NR concentration 180 nM, RXRa partner concentration 90 nM)
# How it was run: as §1
# [8] = system: PPARg:RXRa 270nM:90nM, anti-RXR (NR concentration 270 nM, RXRa partner concentration 90 nM)
# How it was run: as §1
# [9] = system: PPARg:RXRa 30nM:10nM, anti-RXR (NR concentration 30 nM, RXRa partner concentration 10 nM)
# How it was run: as §1
# [10] = system: PPARg:RXRa 90nM:30nM, anti-RXR (NR concentration 90 nM, RXRa partner concentration 30 nM)
# How it was run: as §1
Sequence,PBM binding z-score [1],PBM binding z-score [2],PBM binding z-score [3],PBM binding z-score [4],PBM binding z-score [5],PBM binding z-score [6],PBM binding z-score [7],PBM binding z-score [8],PBM binding z-score [9],PBM binding z-score [10]
ATATGTAGGTGATCGGGTCATTCAGTTTGCGCAT,1.36,1.47,0.268,1.79,0.875,4.72,6.45,5.32,3.24,5.22
CCTAGCAGGCCAGGGTTACTCAAGCATTTCGCTT,-0.32,0.0268,-0.897,0.041,-1.32,0.412,-0.105,0.539,-0.759,-0.212
GCTGCTAGGTCAGGTTGGTCCGCTAACGGGTACG,1.45,0.788,-0.309,0.439,0.221,1.46,0.195,0.764,-0.421,0.25
CTCGAAAGGTCGTGCTCAGGTGGGTATACCAAAC,5,3.41,0.337,3.41,0.396,4.5,2.17,3.18,0.828,1.96
GCTATTAATTGAAAGGGCAACCGAATGATTCTCG,0.000102,0.439,1.02,0.408,-0.192,1.08,0.608,0.921,-0.0129,0.592
TCTTGTAGATCGAGCAGGTTAAGAAAGCCTGAGT,-0.145,0.0215,-0.393,0.284,-0.755,0.628,-0.657,1.17,2.46,1.69
CAAACTAGGTCAAAGCTCAAAGTCGAGCCAACCA,4.62,3.4,0.633,2.4,0.592,5.71,10.2,8.74,9.03,9.54
AACACAGGGTCATCGTAGGCCAGAGTACGCACAG,7.22,6.21,1.53,4.44,0.922,5.84,5.85,5.7,1.96,4.21
AATACAGCGTCATCGTAGGCCAGAGTACGCACAG,-0.326,-0.432,-0.689,-0.757,-0.269,-0.355,0.716,-0.141,-0.189,-0.519
CCAGACAGGTGAGAAGGTAACTTAGCCTCGATTA,0.0387,0.133,-0.108,0.0826,-0.355,0.501,0.351,0.351,-0.0164,0.0696
AGTAGTTGGTCAGCTGAGGTCACACACAATTCGG,4.48,3.37,2.92,3.55,0.79,3.63,1.63,2.33,0.674,1.56
CAAACTAGGTCAAGAGGTCATAGTCCGCTTCCCG,6.79,6.06,5.4,4.74,1.48,6.55,9.82,8,6.96,8.16
AATACAGGGTCATCGTAGGCCACAGTACGCACAG,7.48,6.72,3.33,4.97,1.33,5.98,7.16,6.32,2.8,5.05
GCTAGCAGGCCATTAGGGTCACTCAATGACGGGC,1.78,1.35,-0.158,1.47,-0.982,2.54,1.2,1.3,-0.267,0.446
CCTACTGGGCTAAGGTCATTGATCAGTCAAAGCA,3.85,3.94,1.87,3.49,-0.0794,4.26,3.54,4.28,1.41,3.47
AGAATGAGCTTATTAAGATCAGGGAATTGCGGTC,-0.612,-0.88,-0.374,-0.82,-0.756,-0.52,0.00552,-0.444,-0.148,-0.365
CGAACTAGGTCATTGACAGGACAGTGAATAGTAA,4.56,2.89,0.461,2.07,0.0276,4.67,7.66,6.13,3.8,5.54
GCCTATAGGTAATACAAGGTGAAAGTCCGATTGT,2.26,2.68,-0.0258,0.783,-0.465,1.28,0.667,0.826,0.0563,0.57
AGAATGAGGTTATTAACATCAGGGAATTGCGGTC,1.93,1.61,0.0364,1.24,0.0777,2.63,1.32,1.34,0.42,0.938
TCTAGTTGGCCAAAGGTCACACACTCGAAATGCG,5.4,5.41,3.89,5.44,1.17,6.16,11,9.37,11.1,11.3
CCTAGTTGGTCAGGAGGTCGCACACCGGATATGA,1.17,0.794,0.375,0.833,0.0283,1.59,1.06,1.73,0.24,1.19
ACTATTAGTTGAAACGAGGGCAACCGATAGGTTG,1.41,0.609,0.126,0.482,0.184,1.14,0.901,0.84,0.292,0.528
CCTCGGAGGACAGAAAGTCAGAGCTGTCCGCTTT,-0.421,-0.464,-0.45,-1.05,-0.903,-0.745,-0.796,-0.982,-1.28,-1.14
CCTACTGGGCCAAGGGCATTGATCAGTCAAAGCA,-0.551,-0.572,-0.484,-0.601,-1.35,1.1,2.48,3.44,1,2.55

# Source: the supplement of paper PMC6555819
